Experimental findings from the supplement of paper PMC9262897, “Low-cost anti-mycobacterial drug discovery using engineered E. coli” (Nature Communications, 2022) are described below.

Where a name gives a salt, the structure may show the parent alone. ± gives the standard deviation of the averaged measurements.

The subject of the test is E. coli TESEC Mtb Alr. In words: growth (OD600 after 10 h); higher = more growth (less inhibition). Particulars: arabinose 100000 nM; compound 0.1 mM; raw OD600 reference: median of DMSO wells 0.201, cell-free background 0.041. The protocol:
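TESEC Mtb Alr E. coli, or the Alr+ wild-type control, in 384-well plates with Prestwick library compounds at 0.1 mM and 1% DMSO, across arabinose induction levels of 1E3 to 1E7 nM. Growth is read as OD600 after 10 h at 37 °C in triplicate biological replicates.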
The compound `CCC(=O)O[C@@](Cc1ccccc1)(c1ccccc1)[C@@H](C)CN(C)C` [Levopropoxyphene napsylate] returned a growth of 0.176 ± 0.014. To `COP(=O)(OC)C(O)C(Cl)(Cl)Cl` (stereo not given) [Trichlorfon] belongs 0.199 ± 0.015; to `CCN[C@@H](C)Cc1cccc(C(F)(F)F)c1` [Dexfenfluramine hydrochloride], 0.232 ± 0.027. Next, `CN1C(=O)CCS(=O)(=O)C1c1ccc(Cl)cc1` (stereo not given) [Chlormezanone]: 0.256 ± 0.012; `O=c1c2ccccc2[se]n1-c1ccccc1` [Ebselen]: 0.236 ± 0.027; `C[C@@H]1CN([C@H]2CC[C@](C#N)(c3ccc(F)cc3)CC2)CC[C@]1(C(=O)O)c1ccccc1` [Levocabastine hydrochloride]: 0.171 ± 0.011. To `C[N+]12CCC(CC1)C(OC(=O)C(O)(c1ccccc1)c1ccccc1)C2` (stereo not given) [Clidinium bromide] belongs 0.175 ± 0.03; to `C[C@]12CCC(=O)C(O)=C1CC[C@@H]1[C@@H]2CC[C@]2(C)C(=O)CC[C@@H]12` [Formestane], 0.1 ± 0.0018. `NCCCNCCSP(=O)(O)O` [Amifostine] gave a growth of 0.253 ± 0.011.

Compound `CC(C)(N)Cc1ccccc1` [Phentermine hydrochloride] had a growth of 0.199 ± 0.033. To `CN[C@@H]1C[C@@H](c2ccc(Cl)c(Cl)c2)c2ccccc21` [Indatraline hydrochloride] belongs 0.0425 ± 0.0013; to `C[C@@H]1CC[C@H]2[C@@H](C)C(=O)O[C@@H]3O[C@@]4(C)CC[C@@H]1[C@]32OO4` [Artemisinin], 0.142 ± 0.013. To `CCCC[N+]1(C)[C@@H]2CC(OC(=O)[C@H](CO)c3ccccc3)C[C@H]1[C@@H]1O[C@@H]12` (stereo not given in full) [Butylscopolammonium (n-) bromide] belongs 0.189 ± 0.01; to `O=P1(NCCCl)OCCCN1CCCl` (stereo not given) [Ifosfamide], 0.175 ± 0.022; to `CCN(C(C)=O)c1cccc(-c2ccnc3c(C#N)cnn23)c1` [Zaleplon], 0.205 ± 0.028. To `C[C@]12CCC(=O)C=C1CC[C@@H]1[C@@H]2C(=O)C[C@]2(C)C(=O)CC[C@@H]12` [Adrenosterone] belongs 0.163 ± 0.0036; to `CN1CCN(C(=O)OC2c3nccnc3C(=O)N2c2ccc(Cl)cn2)CC1` (stereo not given) [Zopiclone], 0.183 ± 0.011. With `O=C(O)CCCc1ccc(N(CCCl)CCCl)cc1` [Chlorambucil], the growth worked out at 0.206 ± 0.0083.

Compound `CCC1(C)CC(=O)NC(=O)C1` [Bemegride] came in with a growth of 0.227 ± 0.039. To `CCCCCC[C@H]1C(=O)O[C@H](C)[C@H](NC(=O)c2cccc(NC=O)c2O)C(=O)O[C@@H](C)[C@@H]1OC(=O)CC(C)C` [Antimycin A] belongs 0.249 ± 0.022; to `CC(=O)OCC1=C(C(=O)O)N2C(=O)[C@@H](N)[C@H]2SC1` [Cephalosporanic acid, 7-amino], 0.22 ± 0.023; to `CC(N)C(O)c1ccccc1` (stereo not given) [Phenylpropanolamine hydrochloride], 0.229 ± 0.045. To `C[C@]12Cc3c[nH]nc3C[C@@H]1CC[C@@H]1[C@@H]2CC[C@@]2(C)[C@H]1CC[C@]2(C)O` [Stanozolol] belongs 0.169 ± 0.023; to `NC(=O)CN1CCCC1=O` [Piracetam], 0.224 ± 0.034; to `O=P1(N(CCCl)CCCl)NCCCO1` (stereo not given) [Cyclophosphamide], 0.18 ± 0.021.
